The nature of assay [1]: qHTS assay for small molecules that induce genotoxicity in human embryonic kidney cells expressing luciferase-tagged ATAD5 (AID 651632). Further: nearly all actives have a fitted effect of over 15% in size. An outline of the steps: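 DMSO vehicle served as the control. HEK293T reporter cells, 16 hr at 37C, then 30 min Amplite at room temperature; ATAD5 induction is measured as luciferase activity.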
(In general: In qHTS, concentration-response curves come from the screen itself.)

A short description of assay [2]: qHTS assay for small molecule agonists of the p53 signaling pathway - cell viability (AID 651633; calls by dose curve;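 further: p53RE-bla HCT reporter cells with a stable beta-lactamase p53 reporter; series mostly up to about 83 µM; nearly all actives have a fitted effect of over 30% in size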). In outline: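 p53RE-bla cells, seeded at 4,000 per well and rested 5 h at 37 C/5% CO2, received compounds in DMSO for 16 h at 37 C. CellTiter-Glo was then added, and luminescence was read after 30 min at room temperature to gauge cytotoxicity.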
Assay [3] can be described thus: qHTS assay for small molecules that induce genotoxicity in human embryonic kidney cells expressing luciferase-tagged ATAD5 - cell viability (AID 651634; calls by dose curve; further: nearly all actives have a fitted effect of over 25% in size). In outline:
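Here HEK293T cells with the ATAD5 luciferase reporter are incubated with test compounds for 15.5 hr, and cytotoxicity is then gauged by measuring protease activity in live cells using fluorescence.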

Assay [4] is described as follows: qHTS assay for small molecule disruptors of the mitochondrial membrane potential - cell viability (AID 720634; calls by dose curve;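 further: human HepG2 liver cancer cells; series mostly up to about 83 µM; nearly all actives have a fitted effect of over 20% in size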). An outline of the steps:
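Viability of HepG2 cells is scored from ATP content by luminescence; cells are exposed to compound for 1 hr at 37 C and 5% CO2, then dosed with m-MPI dye before the CellTiter-Glo reagent.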

Assay [5] is described as follows: qHTS assay to test for compound auto fluorescence at 590 nm (red) in HepG2 cells (AID 720674). In outline:
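Intrinsic compound fluorescence in the red window (Ex/Em 540/590 nm) is measured in attached HepG2 cells exposed for 1 hr, DMSO vehicle as baseline, benchmarked to Rose Bengal sodium.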

A short description of assay [6]: qHTS assay to test for compound auto fluorescence at 535 nm (green) in HepG2 cells (AID 720675).
Assay [7] can be described thus: qHTS assay to test for compound auto fluorescence at 460 nm (blue) in HEK293 cells (AID 720678). An outline of the steps:
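After cell attachment (4-5 hr, 37C), compounds were pinned onto HEK293 monolayers in 10% dialyzed FBS medium. The blue channel (405/460 nm) was read following overnight culture. Equivalency was calculated against triamterene.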

A short description of assay [8]: qHTS assay to test for compound auto fluorescence at 590 nm (red) in HEK293 cells (AID 720679). In outline: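 Plates of HEK293 cells (10% dialyzed FBS) are treated with 23 nL compound or DMSO vehicle after a 4-5 hr attachment period, incubated overnight at 37C, and read for red fluorescence at 540/590nm.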
Assay [9] can be described thus: qHTS assay to test for compound auto fluorescence at 535 nm (green) in HEK293 cells (AID 720680).
The nature of assay [10]: qHTS assay to test for compound auto fluorescence at 460 nm (blue) in HEK293 cell free culture (AID 720681). In outline:
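Test compounds were pinned into cell-free culture medium (DMEM with 10% FBS) and fluorescence was read directly at Ex/Em 405/460 nm. Signals were expressed as fluorescence equivalents of triamterene, with DMSO vehicle as control.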

Assay [11] is described as follows: qHTS assay to test for compound auto fluorescence at 535 nm (green) in HEK293 cell free culture (AID 720682). In outline:
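Green-channel intensity (Ex/Em 485/535 nm) was recorded from compound-treated wells containing only DMEM with 10% FBS. Fluorescein provided the equivalency standard.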

Assay [12] is described as follows: qHTS assay to test for compound auto fluorescence at 590 nm (red) in HEK293 cell free culture (AID 720683). An outline of the steps:
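Tox21 10K library compounds were pinned into cell-free DMEM with 10% FBS and fluorescence was read at excitation 540 nm. Activity is expressed as Rose Bengal sodium equivalency.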

The nature of assay [13]: qHTS assay to test for compound auto fluorescence at 590 nm (red) in HepG2 cell free culture (AID 720684). In outline:
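Ex 540 / Em 590 nm read of compound in cell-free MEM (10% FBS). Rose Bengal sodium reference.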

Assay [14] in a line: qHTS assay to test for compound auto fluorescence at 460 nm (blue) in HepG2 cell free culture (AID 720685). An outline of the steps: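 Cell-free plates of MEM plus 10% FBS received 23 nL compound or DMSO vehicle; blue-channel (405/460 nm) intensity scored against triamterene as reference fluorophore.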
Assay [15] in a line: qHTS assay to test for compound auto fluorescence at 535 nm (green) in HepG2 cell free culture (AID 720686).
The nature of assay [16]: qHTS assay to test for compound auto fluorescence at 460 nm (blue) in HepG2 cells (AID 720687). In outline:
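Cells (2,000/well in MEM with 10% FBS) attached overnight at 37 C, then were exposed to compound or DMSO for 1 hr at 37 C, 5% CO2. Fluorescence read at Ex/Em 405/460 nm, expressed as triamterene-equivalent signal.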

Assay [17] is described as follows: qHTS assay for small molecule disruptors of the mitochondrial membrane potential (AID 720635). Further: potency means the concentration at half of the fitted maximal effect. An outline of the steps: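 HepG2 cells (2,000/well) attached overnight at 37C, then took compound for 1 hr at 37C, 5% CO2. Mito-MPS dye was added for 30 min; fluorescence was read at 490/535 nm (monomers) and 540/590 nm (aggregates).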
In assay [18] the target is Glucocorticoid receptor (Homo sapiens) (UniProt P04150). Nature of the assay: qHTS assay to identify small molecule agonists of the glucocorticoid receptor (GR) signaling pathway (AID 720691; active means well fitted activation curve with a large enough effect in the signal ratio in the repeat runs, not every such curve was filed as active; the % refers to the signal ratio). In outline:
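Compounds in DMSO, alongside positive controls, were added to GR-bla HeLa reporter cells and incubated 18 h at 37 C; GRE-driven beta-lactamase was detected by fluorescence after 2 h with FRET substrate at room temperature.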

Assay [19] shares this target. Kind of assay: qHTS assay to identify small molecule antagonists of the glucocorticoid receptor (GR) signaling pathway (AID 720692; active means well fitted inhibition curve with a large enough effect in the signal ratio in the repeat runs, not every such curve was filed as active; the % refers to the signal ratio). In outline: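 In a 1536-well cell format, compounds were added 4 h after seeding GR-bla HeLa cells, together with dexamethasone at 5 nM final; reporter activity was measured by FRET-substrate fluorescence following 18 h at 37 C.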

The text below walks through data of PubChem BioAssay (Tox21).

Molecules are shown by their SMILES. Values joined by “and” are separate entries in the source; they are usually repeats but may differ in a detail not shown here. Identical values can stand only once. Inconclusive results are not listed. Active and inactive are the calls of the source. Unless noted, the call rests on the fitted dose curve; in most records, active means well fitted curve in the direction sought with a large enough effect in the repeat runs; inconclusive means weak or mixed curves; inactive means no such curve, though single readings can be large; an effect the other way counts as inactive or inconclusive.

Chain of Glucocorticoid receptor (Homo sapiens) (P04150 whole entry, looked up): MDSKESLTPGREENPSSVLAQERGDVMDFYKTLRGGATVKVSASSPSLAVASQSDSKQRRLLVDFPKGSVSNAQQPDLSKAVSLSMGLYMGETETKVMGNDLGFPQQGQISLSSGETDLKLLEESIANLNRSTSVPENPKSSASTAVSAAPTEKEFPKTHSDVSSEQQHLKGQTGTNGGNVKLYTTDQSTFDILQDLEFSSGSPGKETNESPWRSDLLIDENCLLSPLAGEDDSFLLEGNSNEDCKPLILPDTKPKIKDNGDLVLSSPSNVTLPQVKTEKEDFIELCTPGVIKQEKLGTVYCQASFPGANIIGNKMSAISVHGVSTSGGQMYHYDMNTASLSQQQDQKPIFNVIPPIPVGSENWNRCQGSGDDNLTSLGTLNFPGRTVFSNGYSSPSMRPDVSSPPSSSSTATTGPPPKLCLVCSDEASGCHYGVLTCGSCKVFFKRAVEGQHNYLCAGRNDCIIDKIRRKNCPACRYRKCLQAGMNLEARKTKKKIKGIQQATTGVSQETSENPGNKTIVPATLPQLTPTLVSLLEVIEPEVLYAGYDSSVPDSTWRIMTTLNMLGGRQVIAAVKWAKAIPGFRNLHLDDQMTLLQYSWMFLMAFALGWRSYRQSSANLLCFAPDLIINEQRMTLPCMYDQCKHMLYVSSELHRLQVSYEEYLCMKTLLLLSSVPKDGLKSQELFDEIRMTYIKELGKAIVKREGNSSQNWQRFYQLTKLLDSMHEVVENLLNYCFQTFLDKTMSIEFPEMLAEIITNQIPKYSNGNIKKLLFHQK

Consider `CCOc1ccc(C(=O)OCCN(CC)CC)cc1`, for which the Potency entry in [1], in assay [3] and in assay [4] was “inactive” throughout. The call in [2], in assay [5], in [6], in assay [7], in assay [8] and in assay [9] was inactive. Besides, the molecule was called inactive in assay [10], in [11], in assay [12], in assay [13], in [14] and in assay [15]. The outcome in assay [16] was inactive.

Regarding `CC(C)(c1ccc(O)cc1)c1ccc(O)cc1`, the Potency result in assay [1], in assay [3] and in assay [4] was “inactive” each time. In addition, the result in [2], in assay [5], in assay [6], in [7], in assay [8] and in assay [9] was inactive. Also, the outcome in assay [10], in [11], in [12], in assay [13], in [14] and in assay [15] was inactive. Moreover, the molecule was called inactive in assay [16]. The Potency in assay [17] was 6.78 µM (active) and 5.54 µM (active).

`OC1CCCCC1c1ccccc1` (centres undefined): the Potency result in [1], in assay [3], in assay [18] and in assay [19] was “inactive” each time. The molecule was called inactive in assay [2], in [5], in [6], in assay [7], in assay [8] and in assay [9]. In addition, the outcome in assay [10], in [11], in assay [12], in assay [13], in assay [14] and in assay [15] was inactive. Also, the call in assay [16] was inactive.

On to `O=C(O)CN(CCOCCOCCN(CC(=O)O)CC(=O)O)CC(=O)O`, for which the Potency entry in assay [1], in [3], in assay [4], in [18] and in assay [19] was “inactive” in each case. Also, the result in assay [2], in [5], in assay [6], in assay [7], in assay [8] and in [9] was inactive. In addition, the result in [10], in assay [11], in [12], in [13], in assay [14] and in assay [15] was inactive. For the same molecule, the molecule was called inactive in assay [16].

Regarding `CN1C(=O)N(C)C(O)C1O` (centres undefined), the Potency entry in assay [1], in [18] and in [19] was “inactive” throughout. Besides, the molecule was called inactive in [2], in assay [5], in assay [6], in assay [7], in assay [8] and in assay [9]. For the same molecule, the call in assay [10], in [11], in assay [12], in [13], in assay [14] and in assay [15] was inactive. Also, the outcome in assay [16] was inactive.

For `OCCCC1CCCCC1`, the Potency entry in assay [1] and in assay [17] was “inactive” in each case. For the same molecule, the molecule was called inactive in assay [2], in [5], in assay [6], in assay [7], in assay [8] and in assay [9]. Also, the outcome in assay [10], in assay [11], in assay [12], in assay [13], in [14] and in assay [15] was inactive. For the same molecule, the outcome in assay [16] was inactive.

On to `Cc1nc2c([nH]1)c(=O)n(C)c(=O)n2Cc1ccco1`, for which the Potency result in [1], in assay [3], in assay [4], in assay [17] and in assay [18] was “inactive” throughout. Moreover, the molecule was called inactive in [5], in assay [6], in [7], in assay [8], in assay [9] and in [10]. In addition, the result in assay [11], in assay [12], in [13], in assay [14], in assay [15] and in assay [16] was inactive.

As to `CCO/C([O-])=N/c1c[n+](N2CCOCC2)no1`, the Potency result in [1], in [3], in [4], in assay [18] and in assay [19] was “inactive” throughout. Also, the molecule was classed as inactive in assay [2], in assay [5], in [6], in assay [7], in assay [8] and in [9]. Besides, the call in [10], in [11], in assay [12], in assay [13], in [14] and in assay [15] was inactive. Moreover, in assay [16], the call was inactive.
